Laboratory results from PubChem BioAssay (Tox21).
Unmarked numbers belong to inactive results. Records with an inconclusive call do not appear. A call without a number means that no potency is given here. Calls of active or inactive are those of the source. Unless noted, calls follow the shape of the dose curve; as a rule, active = well fitted curve in the direction sought with a large enough effect in the repeat runs; inconclusive = weak or mixed curves; inactive = no such curve, though single readings can be large; an effect the other way counts as inactive or inconclusive.

Legend:
[1] = qHTS assay to identify small molecule agonists of the TGF-beta/Smad signaling pathway (AID 1346859; active = well fitted activation curve with a large enough effect in the signal ratio in the repeat runs, not every such curve was filed as active; the % refers to the signal ratio; also: series mostly up to about 77 µM)
Procedure, shortened: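 Beta-lactamase reporter activity downstream of Smad binding elements was measured in stably transfected HEK 293T cells; compounds were incubated for 5 hr, substrate for 2 hr at room temperature.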

[2] = molecular target: Thyrotropin-releasing hormone receptor (Homo sapiens) (UniProt P34981); experiment: qHTS assay to identify small molecule antagonists of the thyrotropin-releasing hormone receptor (TRHR) signaling pathway (AID 1346877; active = well fitted inhibition curve with a large enough effect in the repeat runs, not every such curve was filed as active; also: series mostly up to about 51 µM)
Procedure, shortened: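 HEK293/TRHR cells, 18 h, 37 °C; Ca2+ dye 2 h; cpd 5 min RT; TRH 1 nM final; fluorescence read 3 min, 1 s intervals; 15 concs, triplicate.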

[3] = molecular target: Thyrotropin-releasing hormone receptor (Homo sapiens) (UniProt P34981); experiment: qHTS assay to identify small molecule agonists of the thyrotropin-releasing hormone receptor (TRHR) signaling pathway (AID 1346891; calls by dose curve;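 also: HEK293 cells expressing TRHR with calcium dye readout; series mostly up to about 58 µM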)
Procedure, shortened: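 Overnight-plated (18 h, 37 °C, 5% CO2) TRHR-Hek293 cells; 2 h calcium dye at 37 °C; compound in DMSO; 3-min kinetic fluorescence read.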

[4] = Human pregnane X receptor (PXR) small molecule agonists, qHTS cell viability counter screen (AID 1346977); also: nearly all actives have a fitted effect of over 50% in size
Procedure, shortened: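 After a 5hr pre-incubation, PXR-Luc HepG2 cells received compounds plus positive control in DMSO and were kept 24hr at 37C. Cell viability was quantified by fluorescence from CellTiter-Fluor added for the final hour.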

[5] = Caspase-3/7 induction in HepG2 cells by small molecules, qHTS assay (AID 1346978); also: nearly all actives have a fitted effect of over 15% in size
Procedure, shortened: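 Caspase-3/7 induction was measured by Caspase-Glo 3/7 luminescence (30 min, room temperature) after a 17 hr compound exposure of wild-type HepG2 cells seeded at 2,000 per well and pre-incubated 5 hr.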

[6] = Caspase-3/7 induction in CHO-K1 cells by small molecules, qHTS cell viability counter screen (AID 1346979); also: nearly all actives have a fitted effect of over 35% in size
Procedure, shortened: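 Multiplexed with Caspase-Glo 3/7 in CHO-K1 cells, this counter screen added CellTiter-Fluor after 16hr of compound exposure and recorded fluorescence 1hr later.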

[7] = Caspase-3/7 induction in CHO-K1 cells by small molecules, qHTS assay (AID 1346980); also: nearly all actives have a fitted effect of over 15% in size
Procedure, shortened: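 Luminescent Caspase-Glo 3/7 read (30min, room temperature) quantified apoptosis induction. Cells were wild-type CHO-K1, treated with compound for 17hr at 37 C and 5% CO2.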

[8] = Caspase-3/7 induction in HepG2 cells by small molecules, qHTS cell viability counter screen (AID 1346981); also: series mostly up to about 92 µM; nearly all actives have a fitted effect of over 30% in size
Procedure, shortened: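 Fluorescence read-out of live-cell protease activity (CellTiter-Fluor) after 1 hr with reagent. This was measured in the same wells as the caspase-3/7 luminescence, on HepG2 cells exposed to DMSO-dissolved compounds for 16 hr at 37 C.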

[9] = molecular target: Nuclear receptor subfamily 1 group I member 2 (Homo sapiens) (UniProt O75469); experiment: Human pregnane X receptor (PXR) small molecule agonists, qHTS assay (AID 1346982); also: nearly all actives have a fitted effect of over 35% in size; also: potency is read from the fitted curve at half-maximal effect
Procedure, shortened: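 HepG2 PXR-Luc reporter line, 5% charcoal-stripped FBS; 5 hr pre-incubation, compound (DMSO) 24 hr at 37 C/5% CO2; ONE-Glo 30 min RT; luminescence read-out.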

[10] = molecular target: Nuclear receptor subfamily 1 group I member 2 (Rattus norvegicus) (UniProt Q9R1A7); experiment: Rat pregnane X receptor (rPXR) activation by small molecules, qHTS assay (AID 1346983); conditions: rPXR luciferase reporter cells, One-Glo luminescence, 24 h; max activation: stronger effect = higher value; also: nearly all actives have a fitted effect of over 20% in size
Procedure, shortened: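 Luminescent readout (One-Glo luciferase, 30 min room temperature) followed 24 hr compound treatment at 37 C of rPXR cells plated 2,000 per well and preincubated 5hr; qHTS format with compounds delivered in DMSO.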

Sequence of Nuclear receptor subfamily 1 group I member 2 (Rattus norvegicus) (Q9R1A7 whole entry, looked up): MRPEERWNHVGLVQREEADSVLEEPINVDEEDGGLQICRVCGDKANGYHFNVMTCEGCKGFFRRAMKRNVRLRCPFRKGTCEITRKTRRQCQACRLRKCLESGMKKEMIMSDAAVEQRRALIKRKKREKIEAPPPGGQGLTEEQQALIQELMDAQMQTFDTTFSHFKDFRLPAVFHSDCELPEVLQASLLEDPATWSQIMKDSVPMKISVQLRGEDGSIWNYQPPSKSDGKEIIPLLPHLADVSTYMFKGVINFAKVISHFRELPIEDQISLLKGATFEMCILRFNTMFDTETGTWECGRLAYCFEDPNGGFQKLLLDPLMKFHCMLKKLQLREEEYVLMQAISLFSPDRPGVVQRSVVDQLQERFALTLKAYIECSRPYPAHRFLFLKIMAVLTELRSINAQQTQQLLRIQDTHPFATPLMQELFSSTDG
Sequence of Nuclear receptor subfamily 1 group I member 2 (Homo sapiens) (O75469 whole entry, looked up): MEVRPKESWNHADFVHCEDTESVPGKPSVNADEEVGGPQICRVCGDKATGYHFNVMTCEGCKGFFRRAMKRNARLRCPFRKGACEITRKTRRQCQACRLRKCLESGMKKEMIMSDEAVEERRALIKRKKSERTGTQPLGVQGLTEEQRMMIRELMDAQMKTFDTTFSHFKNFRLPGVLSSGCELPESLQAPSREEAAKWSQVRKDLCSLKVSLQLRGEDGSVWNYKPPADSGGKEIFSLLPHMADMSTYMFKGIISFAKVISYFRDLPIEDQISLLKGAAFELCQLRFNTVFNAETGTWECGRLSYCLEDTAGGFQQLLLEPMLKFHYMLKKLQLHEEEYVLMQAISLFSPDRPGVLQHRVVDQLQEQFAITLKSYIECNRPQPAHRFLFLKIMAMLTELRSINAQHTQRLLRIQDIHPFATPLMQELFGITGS
Sequence of Thyrotropin-releasing hormone receptor (Homo sapiens) (P34981 whole entry, looked up): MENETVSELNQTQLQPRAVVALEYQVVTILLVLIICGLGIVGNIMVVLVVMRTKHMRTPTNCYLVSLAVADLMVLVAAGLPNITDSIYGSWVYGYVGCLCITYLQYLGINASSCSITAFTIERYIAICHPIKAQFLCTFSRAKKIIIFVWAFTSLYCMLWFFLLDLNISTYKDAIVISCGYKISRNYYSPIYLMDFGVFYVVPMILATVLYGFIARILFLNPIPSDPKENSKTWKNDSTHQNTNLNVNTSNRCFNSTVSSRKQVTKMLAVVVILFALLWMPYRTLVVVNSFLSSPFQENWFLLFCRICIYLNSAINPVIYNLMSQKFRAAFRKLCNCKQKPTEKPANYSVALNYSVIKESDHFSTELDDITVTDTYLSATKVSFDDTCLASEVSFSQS

In the case of `O=C(CN1CCN(Cc2ccc3c(c2)OCO3)CC1)N1c2ccccc2Sc2ccccc21`, the outcome [1] is reported as “inactive”, the outcome [2] is reported as “inactive” and the outcome [3] is reported as “inactive”. The Potency [4] was “inactive”, the outcome [5] was “inactive” and the Potency [6] was “inactive”. For the same compound, the outcome [7] was “inactive”, the Potency [8] was “inactive” and the Potency [9] was 11.9 µM (active). For the same compound, the max activation [10] was 6.39%.
In the case of `CCCCCCCC[Si](OCC)(OCC)OCC`, the outcome [1] is reported as “inactive”, the outcome [2] is reported as “inactive” and the outcome [3] is reported as “inactive”. For the same compound, the Potency [4] was “inactive”, the outcome [5] was “inactive” and the Potency [6] was “inactive”. The outcome [7] was “inactive” and the Potency [9] was “inactive”.
With `Nc1nc(=O)n([C@@H]2O[C@H](CO)[C@@H](O)[C@@H]2F)cc1I` the outcome [1] was “inactive”, the outcome [2] was “inactive” and the outcome [3] was “inactive”. The Potency [4] was “inactive”, the outcome [5] was “inactive” and the outcome [7] was “inactive”. The Potency [8] was “inactive” and the Potency [9] was “inactive”.
In the case of `CC(=O)Nc1ncc([N+](=O)[O-])s1`, the outcome [1] is reported as “inactive”, the outcome [2] is reported as “inactive” and the outcome [3] is reported as “inactive”. The Potency [4] was “inactive”, the outcome [5] was “inactive” and the Potency [6] was “inactive”. For the same compound, the outcome [7] was “inactive”, the Potency [8] was “inactive” and the Potency [9] was “inactive”. The max activation [10] was -3.65%.
In the case of `CCCCC(CC)C(=O)OC(C)C` (stereo not drawn), the outcome [1] is reported as “inactive”, the outcome [2] is reported as “inactive” and the outcome [3] is reported as “inactive”. For the same compound, the Potency [4] was “inactive”, the outcome [5] was “inactive” and the Potency [6] was “inactive”. The outcome [7] was “inactive”, the Potency [8] was “inactive” and the Potency [9] was “inactive”.
For `CC(=O)OC(C)c1ccccc1` (stereo not drawn), the outcome [1] was “inactive”, the outcome [2] was “inactive” and the outcome [3] was “inactive”. The Potency [4] was “inactive”, the outcome [5] was “inactive” and the Potency [6] was “inactive”. The outcome [7] was “inactive”, the Potency [8] was “inactive” and the Potency [9] was “inactive”.
In the case of `CCCCCCCCCCCCC1CO1` (stereo not drawn), the outcome [1] is reported as “inactive”, the outcome [2] is reported as “inactive” and the outcome [3] is reported as “inactive”. The Potency [4] was “inactive”, the outcome [5] was “inactive” and the Potency [6] was “inactive”. For the same compound, the outcome [7] was “inactive”, the Potency [8] was “inactive” and the Potency [9] was “inactive”.
In the case of `CC(C)SCc1ccco1`, the outcome [1] is reported as “inactive”, the outcome [2] is reported as “inactive” and the outcome [3] is reported as “inactive”. The Potency [4] was “inactive”, the outcome [5] was “inactive” and the Potency [6] was “inactive”. The outcome [7] was “inactive” and the Potency [9] was “inactive”.
In the case of `O=c1[nH]c(=O)c2[nH]c(=O)[nH]c2[nH]1`, the activation [1] is reported as -2.44% [at 6.97 µM], the activity, negative = inhibition [2] is reported as 0.0155% [at 4.65 µM] and the activation [3] is reported as 0.501% [at 5.23 µM]. It also gave an activity change, negative = cytotoxicity [4] of -1.5% [at 8.39 µM], a caspase activation [5] of -0.796% [at 8.39 µM] and an activity change, negative = cytotoxicity [6] of 4.37% [at 8.39 µM]. The caspase-3/7 activation [7] was -0.0479% [at 8.39 µM], the activity change, negative = cytotoxicity [8] was 2.67% [at 8.39 µM] and the activation [9] was -5.05% [at 8.39 µM]. The max activation [10] was -2.16%.
For `CNCc1ccccc1`, the outcome [1] was “inactive”, the outcome [2] was “inactive” and the outcome [3] was “inactive”. For the same compound, the Potency [4] was “inactive”, the outcome [5] was “inactive” and the Potency [6] was “inactive”. The outcome [7] was “inactive”, the Potency [8] was “inactive” and the Potency [9] was “inactive”. For the same compound, the max activation [10] was -0.758%.
With `COC(OC)C(C)c1ccccc1` (stereo not drawn) the outcome [1] was “inactive”, the outcome [2] was “inactive” and the outcome [3] was “inactive”. For the same compound, the Potency [4] was “inactive”, the outcome [5] was “inactive” and the Potency [6] was “inactive”. The outcome [7] was “inactive”, the Potency [8] was “inactive” and the Potency [9] was “inactive”.
For `CO[Si](CCCCl)(OC)OC`, the outcome [1] was “inactive”, the outcome [2] was “inactive” and the outcome [3] was “inactive”. For the same compound, the Potency [4] was “inactive”, the outcome [5] was “inactive” and the outcome [7] was “inactive”. For the same compound, the Potency [8] was “inactive” and the Potency [9] was “inactive”.
In the case of `Nc1ccnc(=O)[nH]1`, the outcome [1] is reported as “inactive”, the outcome [2] is reported as “inactive” and the outcome [3] is reported as “inactive”. The Potency [4] was “inactive”, the outcome [5] was “inactive” and the Potency [6] was “inactive”. The outcome [7] was “inactive”, the Potency [8] was “inactive” and the Potency [9] was “inactive”.
For `CC(=O)OCC(=O)[C@@]1(O)[C@H](OC(C)=O)C[C@H]2[C@@H]3CCC4=CC(=O)C=C[C@]4(C)[C@@]3(F)[C@@H](O)C[C@@]21C`, the outcome [1] was “inactive”, the outcome [2] was “inactive” and the outcome [3] was “inactive”. The Potency [4] was “inactive”, the outcome [5] was “inactive” and the Potency [6] was “inactive”. The outcome [7] was “inactive”, the Potency [8] was “inactive” and the Potency [9] was “inactive”.
For `CC(Cl)COP(=O)(OCC(C)Cl)OCC(C)Cl` (stereo not drawn), the outcome [1] was “inactive”, the outcome [2] was “inactive” and the outcome [3] was “inactive”. For the same compound, the Potency [4] was “inactive”, the outcome [5] was “inactive” and the Potency [6] was “inactive”. For the same compound, the outcome [7] was “inactive”, the Potency [8] was “inactive” and the Potency [9] was 13.6 µM (active).
With `Cn1c(=O)c2c(ncn2CC2OCCO2)n(C)c1=O` the outcome [1] was “inactive”, the outcome [2] was “inactive” and the outcome [3] was “inactive”. For the same compound, the Potency [4] was “inactive”, the outcome [5] was “inactive” and the Potency [6] was “inactive”. For the same compound, the outcome [7] was “inactive”, the Potency [8] was “inactive” and the Potency [9] was “inactive”. For the same compound, the max activation [10] was 6.17%.
For `C=C(C)C(=O)OCCCCCCOC(=O)C(=C)C`, the outcome [1] was “inactive”, the outcome [2] was “inactive” and the outcome [3] was “inactive”. The Potency [4] was “inactive”, the outcome [5] was “inactive” and the Potency [6] was “inactive”. The outcome [7] was “inactive”, the Potency [8] was “inactive” and the Potency [9] was “inactive”.
In the case of `Cc1ccccc1C(=O)N1CC/C(=N\OS(=O)(=O)O)c2ccc(Cl)cc21`, the outcome [1] is reported as “inactive”, the outcome [2] is reported as “inactive” and the outcome [3] is reported as “inactive”. For the same compound, the Potency [4] was “inactive”, the outcome [5] was “inactive” and the Potency [6] was “inactive”. The outcome [7] was “inactive”, the Potency [8] was “inactive” and the Potency [9] was “inactive”.
In the case of `C[CH2][Ge]([Cl])([CH2]C)[CH2]C`, the outcome [1] is reported as “inactive”, the outcome [2] is reported as “inactive” and the outcome [3] is reported as “inactive”. For the same compound, the Potency [4] was “inactive”, the outcome [5] was “inactive” and the Potency [6] was “inactive”. For the same compound, the outcome [7] was “inactive”, the Potency [8] was “inactive” and the Potency [9] was “inactive”.
In the case of `NC(=O)NNC(N)=O`, the outcome [1] is reported as “inactive”, the outcome [2] is reported as “inactive” and the outcome [3] is reported as “inactive”. The Potency [4] was “inactive”, the outcome [5] was “inactive” and the Potency [6] was “inactive”. The outcome [7] was “inactive”, the Potency [8] was “inactive” and the Potency [9] was “inactive”.
With `NS(=O)(=O)c1cc2c(cc1Cl)NC(C(Cl)Cl)NS2(=O)=O` (stereo not drawn) the outcome [1] was “inactive”, the outcome [2] was “inactive” and the outcome [3] was “inactive”. For the same compound, the Potency [4] was “inactive”, the outcome [5] was “inactive” and the Potency [6] was “inactive”. The outcome [7] was “inactive”, the Potency [8] was “inactive” and the Potency [9] was “inactive”. It also gave a max activation [10] of 3.75%.
For `CCC1COC(=O)O1` (stereo not drawn), the outcome [1] was “inactive”, the outcome [2] was “inactive” and the outcome [3] was “inactive”. The Potency [4] was “inactive”, the outcome [5] was “inactive” and the Potency [6] was “inactive”. The outcome [7] was “inactive”, the Potency [8] was “inactive” and the Potency [9] was “inactive”.
In the case of `CCCCC(=O)N(C)C`, the outcome [1] is reported as “inactive”, the outcome [2] is reported as “inactive” and the outcome [3] is reported as “inactive”. For the same compound, the Potency [4] was “inactive”, the outcome [5] was “inactive” and the Potency [6] was “inactive”. For the same compound, the outcome [7] was “inactive”, the Potency [8] was “inactive” and the Potency [9] was “inactive”.
In the case of `O=S(=O)(O)SSS(=O)(=O)O`, the outcome [1] is reported as “inactive”, the outcome [2] is reported as “inactive” and the outcome [3] is reported as “inactive”. The Potency [4] was “inactive”, the outcome [5] was “inactive” and the Potency [6] was “inactive”. For the same compound, the outcome [7] was “inactive”, the Potency [8] was “inactive” and the Potency [9] was “inactive”.
